Assay results taken from PubChem BioAssay AID1159580 (chemical genetic matrix, 2015).
“And” between values parts separate entries of the source, which are not always exact repeats. Equal values may be shown once. In all, about 5,500 compounds went through this assay and about 2,000 (36%) were called active. Inconclusive results (about 18%) are left out. Cut-off read from the data, not from the text of the source: active = normalized growth mostly below about 0.91 (no sharp cut-off); inconclusive = no clear call, values can overlap the other calls; inactive = mostly above about 0.92. The list shows a part of the results.

Test: chemical genetic growth profiling, strain panel (AID 1159580);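 note: tested at 20 µM; growth read once vehicle control cultures reached saturation at 30 °C; 1 = growth at the plate median or of vehicle wells; lower values mean less growth of the strain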
Conditions: growth OD

Measured: normalized growth

CC(C)NCC(O)COc1cccc2[nH]ccc12 (stereo not given)
inactive: S. cerevisiae deletion strains, locus YJR075W, strain HOC1, hits give low values 1.01 | S. cerevisiae deletion strains, locus YKL009W, strain mrt4, hits give low values 0.966 | S. cerevisiae deletion strains, locus YKL068W, hits give low values 0.984 | S. cerevisiae deletion strains, locus YKL085W, strain MDH1 (second series), hits give low values 0.968 | S. cerevisiae deletion strains, locus YKL085W, strain MDH1, hits give low values 0.968 | S. cerevisiae deletion strains, locus YKL160W, strain elf1, hits give low values 1 | S. cerevisiae deletion strains, locus YKL190W, strain CNB1, hits give low values 0.993 | S. cerevisiae deletion strains, locus YKR001C, strain vps1, hits give low values 0.988 | S. cerevisiae deletion strains, locus YKR026C, strain gcn3, hits give low values 0.966 | S. cerevisiae deletion strains, locus YKR091W, strain srl3, hits give low values 0.992 | S. cerevisiae deletion strains, locus YLL026W, hits give low values 0.983 | S. cerevisiae deletion strains, locus YLL041C, strain sdh2, hits give low values 0.983 | S. cerevisiae deletion strains, locus YLR027C, strain aat2, hits give low values 0.985 | S. cerevisiae deletion strains, locus YLR039C, strain RIC1, hits give low values 0.962 | S. cerevisiae deletion strains, locus YLR058C, strain SHM2, hits give low values 0.996 | S. cerevisiae deletion strains, locus YLR102C, strain apc9, hits give low values 0.988 | S. cerevisiae deletion strains, locus YLR113W, strain HOG1, hits give low values 0.987 | S. cerevisiae deletion strains, locus YLR221C, strain rsa3, hits give low values 0.994 | S. cerevisiae deletion strains, locus YLR258W, strain gsy2, hits give low values 0.981 | S. cerevisiae deletion strains, locus YLR262C, strain YPT6 (second series), hits give low values 0.994 | S. cerevisiae deletion strains, locus YLR262C, strain YPT6, hits give low values 0.966 | S. cerevisiae deletion strains, locus YLR268W, strain sec22, hits give low values 0.953 | S. cerevisiae deletion strains, locus YLR320W, strain mms22, hits give low values 0.977 | S. cerevisiae deletion strains, locus YLR330W, strain CHS5, hits give low values 0.978 | S. cerevisiae deletion strains, locus YLR342W, strain FKS1 (second series), hits give low values 0.994 | S. cerevisiae deletion strains, locus YLR342W, strain FKS1, hits give low values 0.996 | S. cerevisiae deletion strains, locus YLR357W, strain rsc2, hits give low values 0.952 | S. cerevisiae deletion strains, locus YLR370C, strain arc18, hits give low values 0.974 | S. cerevisiae deletion strains, locus YLR371W, strain rom2, hits give low values 0.97 | S. cerevisiae deletion strains, locus YLR384C, strain iki3, hits give low values 0.992 | S. cerevisiae deletion strains, locus YLR418C, strain cdc73, hits give low values 1 | S. cerevisiae deletion strains, locus YML016C, strain PPZ1, hits give low values 0.995 | S. cerevisiae deletion strains, locus YML032C, strain rad52, hits give low values 0.984 | S. cerevisiae deletion strains, locus YML120C, strain ndi1, hits give low values 0.976 | S. cerevisiae deletion strains, locus YML124C, strain tub3, hits give low values 0.989 | S. cerevisiae deletion strains, locus YMR058W, strain fet3, hits give low values 0.977 | S. cerevisiae deletion strains, locus YMR078C, strain ctf18, hits give low values 0.981 | S. cerevisiae deletion strains, locus YMR125W, strain sto1, hits give low values 0.953 | S. cerevisiae deletion strains, locus YMR129W, hits give low values 0.974 | S. cerevisiae deletion strains, locus YMR205C, strain PFK2, hits give low values 0.968 | S. cerevisiae deletion strains, locus YMR223W, strain ubp8, hits give low values 1.03 | S. cerevisiae deletion strains, locus YMR231W, strain pep5, hits give low values 0.984 | S. cerevisiae deletion strains, locus YMR263W, strain SAP30, hits give low values 0.985 and 1 and 0.998 | S. cerevisiae deletion strains, locus YMR307W, strain GAS1, hits give low values 1 and 0.998 | S. cerevisiae deletion strains, locus YNL067W, strain RPL9B, hits give low values 0.992 | S. cerevisiae deletion strains, locus YNL071W, strain lat1, hits give low values 0.982 | S. cerevisiae deletion strains, locus YNL128W, strain TEP1, hits give low values 0.986 | S. cerevisiae deletion strains, locus YNL153C, strain GIM3, hits give low values 1.01 | S. cerevisiae deletion strains, locus YNL175C, strain NOP13, hits give low values 0.995 and 1.02 | S. cerevisiae deletion strains, locus YNL183C, strain NPR1, hits give low values 0.955 | S. cerevisiae deletion strains, locus YNL197C, strain WHI3, hits give low values 0.986 and 1.02 | S. cerevisiae deletion strains, locus YNL209W, strain ssb2, hits give low values 0.99 | S. cerevisiae deletion strains, locus YNL224C, strain SQS1, hits give low values 0.992 and 0.996 | S. cerevisiae deletion strains, locus YNL233W, strain BNI4, hits give low values 0.995 | S. cerevisiae deletion strains, locus YNL248C, strain rpa49, hits give low values 1 | S. cerevisiae deletion strains, locus YNL250W, strain rad50, hits give low values 0.986 | S. cerevisiae deletion strains, locus YNL271C, strain bni1, hits give low values 0.993 | S. cerevisiae deletion strains, locus YNL298W, strain CLA4, hits give low values 0.977 | S. cerevisiae deletion strains, locus YNL307C, strain MCK1, hits give low values 0.982 | S. cerevisiae deletion strains, locus YNL322C, strain KRE1 (second series), hits give low values 0.994 | S. cerevisiae deletion strains, locus YNL322C, strain KRE1, hits give low values 0.995 and 0.991 and 1.02 | S. cerevisiae deletion strains, locus YNR049C, strain mso1, hits give low values 0.975 | S. cerevisiae deletion strains, locus YNR052C, strain pop2, hits give low values 0.967 | S. cerevisiae deletion strains, locus YOL006C, strain TOP1, hits give low values 1.04 | S. cerevisiae deletion strains, locus YOL012C, strain htz1 0.915 | S. cerevisiae deletion strains, locus YOL147C, strain pex11, hits give low values 0.992 | S. cerevisiae deletion strains, locus YOR001W, strain rrp6, hits give low values 0.994 | S. cerevisiae deletion strains, locus YOR061W, strain CKA2, hits give low values 0.996 | S. cerevisiae deletion strains, locus YOR069W, strain VPS5, hits give low values 0.991 | S. cerevisiae deletion strains, locus YOR070C, strain gyp1, hits give low values 0.981 | S. cerevisiae deletion strains, locus YOR080W, strain dia2, hits give low values 0.983 | S. cerevisiae deletion strains, locus YOR083W, strain WHI5 (second series), hits give low values 1.02 and 0.995 | S. cerevisiae deletion strains, locus YOR083W, strain WHI5, hits give low values 1.01 | S. cerevisiae deletion strains, locus YOR106W, strain vam3, hits give low values 1 | S. cerevisiae deletion strains, locus YOR136W, strain idh2, hits give low values 0.995 | S. cerevisiae deletion strains, locus YOR144C, strain elg1, hits give low values 0.992 | S. cerevisiae deletion strains, locus YOR184W, strain ser1, hits give low values 0.988 | S. cerevisiae deletion strains, locus YOR231W, strain MKK1, hits give low values 1 | S. cerevisiae deletion strains, locus YOR265W, strain rbl2, hits give low values 0.982 | S. cerevisiae deletion strains, locus YOR270C, strain vph1, hits give low values 0.973 | S. cerevisiae deletion strains, locus YOR290C, strain snf2, hits give low values 0.963 | S. cerevisiae deletion strains, locus YOR316C, strain cot1, hits give low values 0.98 | S. cerevisiae deletion strains, locus YPL051W, strain arl3, hits give low values 0.996 | S. cerevisiae deletion strains, locus YPL055C, strain LGE1, hits give low values 1.01 and 0.998 | S. cerevisiae deletion strains, locus YPL078C, strain atp4, hits give low values 0.989 | S. cerevisiae deletion strains, locus YPL106C, strain sse1, hits give low values 0.979 | S. cerevisiae deletion strains, locus YPL240C, strain hsp82, hits give low values 0.98 | S. cerevisiae deletion strains, locus YPL241C, strain CIN2, hits give low values 0.991 and 0.996 | S. cerevisiae deletion strains, locus YPL256C, strain CLN2, hits give low values 0.99 | S. cerevisiae deletion strains, locus YPR119W, strain clb2, hits give low values 0.981 | S. cerevisiae deletion strains, locus YPR141C, strain kar3, hits give low values 0.993 | S. cerevisiae deletion strains, locus YPR163C, strain tif3, hits give low values 0.984 | S. cerevisiae deletion strains, locus YPR167C, strain met16, hits give low values 0.977 | S. cerevisiae deletion strains, strain wtn01, hits give low values 0.985 | S. cerevisiae strains, strain wild type, hits give low values 1
